Our source for the Percent Effect values is ChEMBL document CHEMBL3988442, “University of Dundee, Small-Polar-MMV Screening Library” (2021).

This test deals with AMP-activated protein kinase, AMPK (Homo sapiens) (UniProt P54646+O43741+P54619+Q9UGJ0+Q9Y478+Q13131+Q9UGI9). Kind of test: AMP-dependent Kinase enzyme assay. An in vitro enzyme assay that detects ADP turnover that is directly proportional to AMPK activity. This uses naive AMPK that is activated during the assay with MK-8722. Conditions: 30 µM. Details: scale not given: direction of the effect not stated beside the values. The test is classed as functional.
`Cc1ccccc1CNC(=O)CN1CCN(Cc2nccn2C)CC1`: the Percent Effect was -6.67%.

As for `CCC(=O)N1CCC2(CC1)c1nc[nH]c1CCN2S(C)(=O)=O`, the Percent Effect is -6.81%.

As for `Cc1cc(C)n(-c2cncc(NCCNC(=O)CC3CCCC3)n2)n1`, the Percent Effect came out at 16.2%.

Consider `Cn1ccnc1CNC(=O)N(CCCO)C1CCCc2ccccc21` (stereo not given), for which the Percent Effect was -1.41%.

As to `Cc1cccc(CCC(=O)N2CCOCC2c2c(C)n[nH]c2C)c1` (stereo not given), the Percent Effect is -2.62%.

Consider `COc1ccc(CC(=O)N2CCCCC2Cn2cccn2)cc1OC` (stereo not given), for which the Percent Effect came out at 1.89%.

For `O=C(c1ccc[nH]1)N1CCC2(CC1)C(=O)Nc1ccccc12`, the Percent Effect is -2.52%.

Regarding `Cc1ccc(CN2CCCC3(COCCN(Cc4c[nH]nn4)C3)C2)o1` (stereo not given), the Percent Effect was determined as 3.3%.

With `CCSc1ccc(C(=O)Nc2c(C)nn(C(C)C)c2C)cn1`, the Percent Effect came out at 1.71%.

Consider `N#CC1(C(=O)N2CCN(Cc3cscn3)CC2)CCCC1`, for which the Percent Effect is -7.12%.

Turning to `CN(C)C(CNC(=O)c1cc2c([nH]c1=O)CCCC2=O)c1ccsc1` (stereo not given), the Percent Effect is -3.65%.

For the molecule `Cn1nccc1C1CCN(CC(O)c2cccc(F)c2)CC1` (stereo not given), the Percent Effect worked out at 0.204%.

`CC(C)N1CCC(Cc2cnc(-c3cccc(C(=O)O)c3)cn2)C1` (stereo not given): the Percent Effect stood at 12.1%.

Consider `Cc1cn2c(n1)CCC(NC(=O)CCn1cncn1)C2` (stereo not given), for which the Percent Effect is -6.54%.

Turning to `Cc1nc(CN(Cc2cccs2)C2CCS(=O)(=O)C2)oc1C` (stereo not given), the Percent Effect was -1.59%.

Regarding `c1csc(-c2nc(CN3CCOC(Cn4cccn4)C3)co2)c1` (stereo not given), the Percent Effect is -12.4%.

Regarding `CC1N(CC2CC2)C(=O)COC12CCN(Cc1nccs1)CC2` (stereo not given), the Percent Effect is -7.81%.

Turning to `Cc1nn(CC(=O)N2CCN(c3ccccc3F)CC2)c(C)c1Cl`, the Percent Effect amounted to 4.64%.

For `c1nc2c(c(C3CC3)n1)CCN(CC1CCOC1)CC2` (stereo not given), the Percent Effect amounted to 3.6%.

For `Cc1nc(CN2CCCC(NCCOc3ccccc3)C2)no1` (stereo not given), the Percent Effect is -4.3%.
